Measurements reported in PubChem BioAssay (EPA / NIEHS).
Several values for one entry are separate records, joined by “and”; a condition that tells them apart may be missing. Identical values can stand only once. Activity calls are given as the source filed them. How the source made its calls: active means hit-call score of the fitted dose curve at least 0.9, where 1 is the maximum; inactive means score below 0.9.

Key:
[1] = BSK_hDFCGF_SRB: Viability Assessment in the BioMAP Diversity Plus: hDFCGF Assay (AID 2283061); details: primary human foreskin fibroblasts;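 further: cells exposed to compound for 24 h before the read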
How it was run: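 Primary human foreskin fibroblasts; 24 h post-dose; fixed 10% TCA, stained 0.1% SRB, A560 read; total protein as overt cytotoxicity measure; curves fit bidirectionally vs DMSO control.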

[2] = read-out: TIMP metallopeptidase inhibitor 1 (TIMP1), TIMP1 (gene 7076); experiment: BSK_hDFCGF_TIMP1: BioMAP Diversity Plus: hDFCGF Assay for TIMP metallopeptidase inhibitor 1 (TIMP1) Biomarker Activity (AID 2283062); details: primary human foreskin fibroblasts; actives raise or lower the signal
How it was run: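 ELISA readout of TIMP-1 from human dermal foreskin fibroblast cultures 24 h post-dosing. Curves were fitted in both directions against DMSO baseline, with SRB total-protein staining in parallel cultures as a cytotoxicity check.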

[3] = read-out: Monokine induced gamma interferon (MIG), CXCL9 (gene 4283); experiment: BSK_hDFCGF_MIG: BioMAP Diversity Plus: hDFCGF Assay for Monokine induced gamma interferon (MIG) Biomarker Activity (AID 2283063); details: primary human foreskin fibroblasts; actives raise or lower the signal
How it was run: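 Fibroblasts (human foreskin, primary) dosed, 24 h, MIG by ELISA; fit bidirectional vs DMSO.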

[4] = read-out: Matrix Metallopeptidase 1 (MMP1), MMP1 (gene 4312); experiment: BSK_hDFCGF_MMP1: BioMAP Diversity Plus: hDFCGF Assay for Matrix Metallopeptidase 1 (MMP1) Biomarker Activity (AID 2283064); details: primary human foreskin fibroblasts; actives raise or lower the signal
How it was run: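 Primary human foreskin fibroblasts exposed to chemicals for 24 h; MMP1 measured by ELISA. Cytotoxicity tracked by SRB staining in parallel cultures; bidirectional fit relative to DMSO.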

[5] = read-out: Vascular cell adhesion molecule 1 (VCAM1), VCAM1 (gene 7412); experiment: BSK_hDFCGF_VCAM1: BioMAP Diversity Plus: hDFCGF Assay for Vascular cell adhesion molecule 1 (VCAM1) Biomarker Activity (AID 2283065); details: primary human foreskin fibroblasts; actives raise or lower the signal;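 on AC50: VCAM-1 protein level quantified by ELISA after 24 h chemical exposure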
How it was run: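 ELISA read-out of VCAM-1 on human skin fibroblasts, 24 h post-dose; gain or loss of signal fitted bidirectionally against DMSO baseline.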

[6] = read-out: Plasminogen activator inhibitor-1 (PAI1), SERPINE1 (gene 5054); experiment: BSK_hDFCGF_PAI1: BioMAP Diversity Plus: hDFCGF Assay for Plasminogen activator inhibitor-1 (PAI1) Biomarker Activity (AID 2283066); details: primary human foreskin fibroblasts; actives raise or lower the signal
How it was run: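 PAI-1 levels, determined by ELISA, served as the endpoint in human foreskin fibroblast cultures exposed to compound for 24 h, with DMSO as baseline.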

[7] = read-out: Intercellular Adhesion Molecule 1 (ICAM1), ICAM1 (gene 3383); experiment: BSK_KF3CT_ICAM1: BioMAP Diversity Plus: KF3CT Assay for Intercellular Adhesion Molecule 1 (ICAM1) Biomarker Activity (AID 2283067); details: primary human keratinocytes with fibroblasts; actives raise or lower the signal
How it was run: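 ELISA readout of ICAM-1; KF3CT human skin co-culture (keratinocytes + foreskin fibroblasts), 24 h post-dose; gain/loss fit vs DMSO baseline.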

[8] = read-out: Interferon-gamma inducible Protein 10 (IP10), CXCL10 (gene 3627); experiment: BSK_KF3CT_IP10: BioMAP Diversity Plus: KF3CT Assay for Interferon-gamma inducible Protein 10 (IP10) Biomarker Activity (AID 2283068); details: primary human keratinocytes with fibroblasts; actives raise or lower the signal
How it was run: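 Signal is secreted/surface IP-10 by ELISA in a human primary skin co-culture of keratinocytes and foreskin fibroblasts, taken 24 h post-dosing; DMSO served as negative control.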

[9] = BSK_KF3CT_SRB: Viability Assessment in the BioMAP Diversity Plus: KF3CT Assay (AID 2283069); details: primary human keratinocytes with fibroblasts;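 further: total protein by sulforhodamine B staining as a cytotoxicity measure; read 24 h after compound addition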
How it was run: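 Human keratinocyte and foreskin fibroblast co-culture exposed to chemical for 24 h. Total protein measured in parallel cultures by 0.1% sulforhodamine B staining after 10% TCA fixation, read at 560 nm; bidirectional fit relative to DMSO.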

Measured: AC50

CCCCC1C(=O)N(c2ccccc2)N(c2ccccc2)C1=O
inactive: [1] | [2] | [3] | [4] | [5] | [6] | [7] | [8] | [9]

COC(OC)(C(=O)c1ccccc1)c1ccccc1
inactive: [1] | [2] | [3] | [4] | [5] | [6] | [7] | [8]

O=C1CCCCCCCCCCC1
inactive: [1] | [2] | [3] | [4] | [5] | [6] | [7] | [8]

C=CC(=O)OCC(C)OCC(C)OCC(C)OC(=O)C=C (stereo not drawn)
active: [1] 6.59 µM | [2] 11 µM | [3] 11.3 µM | [4] 27.5 µM | [5] 8.28 µM | [6] 6.86 µM | [7] 18.1 µM | [8] 28.1 µM

Oc1ccccc1Cc1ccccc1O
inactive: [2] | [3] | [4] | [5] | [6] | [7] | [8] | [9]
active: [1] 1.22 µM and 191 nM

CC=C(C)C(C)=O
active: [5] 6.7 µM
inactive: [1] | [2] | [3] | [4] | [6] | [7] | [8]

c1ccc2sc(SSN3CCOCC3)nc2c1
active: [1] 7.52 µM | [2] 10.7 µM | [6] 4.82 µM | [7] 10.7 µM | [8] 23.8 µM
inactive: [3] | [4] | [5]

CC(c1cc(C(C)(C)C)cc(C(C)(C)C)c1O)c1cc(C(C)(C)C)cc(C(C)(C)C)c1O
active: [6] 0.358 µM
inactive: [1] | [2] | [3] | [4] | [5] | [7] | [8]

C=CC(=O)NCOCCCC
inactive: [1] | [2] | [3] | [4] | [5] | [6] | [7] | [8] | [9]

CCN1CN(CC)CN(CC)C1
inactive: [1] | [2] | [3] | [4] | [5] | [6] | [7] | [8] | [9]

Clc1cc(Cl)c(Cl)c(Cl)c1Cl
inactive: [1] | [2] | [3] | [4] | [5] | [6] | [7] | [8]

C=C(C)C(=O)OCCCCCCCCCCCC
inactive: [1] | [2] | [3] | [4] | [5] | [6] | [7] | [8] | [9]

CCc1cccc(C)c1N(C(=O)CS(=O)(=O)O)C(C)COC (stereo not drawn)
inactive: [1] | [2] | [3] | [4] | [5] | [6] | [7] | [8] | [9]

CC=C(C)C=CC=C(C)C
inactive: [1] | [2] | [3] | [4] | [7] | [8] | [9]
active: [5] 6.06 µM | [6] 0.016 µM

CC(C)[N+](C)(CCOC(=O)C1c2ccccc2Oc2ccccc21)C(C)C
inactive: [1] | [2] | [3] | [4] | [5] | [6] | [7] | [8] | [9]
